Source: PubChem BioAssay (several laboratories)
EBNA-1 inh = EBNA-1 DNA-binding inhibitors, primary screen, biochemical, fluorescence polarization. 0.34% of 300,000 active. AID 1950, 2009. inhibition, % at 14.8 µM; in the data active = inhibition above about 28%
ZTA DNA inh = blocks Epstein-Barr virus ZTA, an EBNA-1 counter-screen | P03206 | ZTA-DNA binding, fluorescence polarization | inhibition, % at 11 µM | 0.15% of 320,000 active | AID 2234; in the data active = inhibition above about 33%
NR3A LBD binder = binders of NR3A ligand-binding domain, primary screen, biophysical, differential scanning fluorimetry, uHTS; Glutamate receptor ionotropic, NMDA 3A (GRIN3A) ligand-binding domain; NR3A LBD differential scanning fluorimetry, Tm shift; 0% = protein alone, 100% = glycine-bound protein; Tm shift relative to glycine control, % at 25 µM; 2.5% of 340,000 active; AID 1259313, 2017;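 active = melting temperature shift of at least 10% of the positive control shift, at one fixed dose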
TPT1 inh = Candida albicans TPT1 enzyme inhibitors, primary screen, biochemical, fluorescence polarization; recombinant caTPT1, FP RNA substrate dephosphorylation; AID 1962, 2009; tRNA 2'-phosphotransferase TPT1 (Candida albicans SC5314); 0.81% of 300,000 active; inhibition, % at 5 µM;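 active = inhibition above the mean of all tested compounds plus 3 SD, set per screening campaign, cut at about 24% in these data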;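 also: plate controls were DMSO alone for no effect and ferristatin control at 100 nM for full effect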
dFosB activator = activators of delta FosB homodimer, primary screen, biochemical, fluorescence polarization, TAMRA-CDK5 oligo, single point; purified delta FosB; percent of positive-control signal above neutral wells; activation, % at 25 µM; 0.99% of 340,000 active;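 active = mean activation above about 17%, with every replicate also reaching it, limit read from the data, passing the limit was not always enough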
Target sequence (P13346 whole entry, looked up): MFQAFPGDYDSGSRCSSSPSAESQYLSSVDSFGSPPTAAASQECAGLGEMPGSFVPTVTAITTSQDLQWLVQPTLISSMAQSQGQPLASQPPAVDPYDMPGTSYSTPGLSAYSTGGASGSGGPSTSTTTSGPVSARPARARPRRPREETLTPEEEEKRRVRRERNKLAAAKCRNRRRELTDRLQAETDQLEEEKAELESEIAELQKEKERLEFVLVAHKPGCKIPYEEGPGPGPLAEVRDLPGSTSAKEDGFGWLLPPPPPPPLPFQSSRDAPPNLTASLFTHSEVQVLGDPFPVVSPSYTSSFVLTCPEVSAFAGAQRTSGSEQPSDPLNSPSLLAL
Rpn11 block = Rpn11 (PSMD14) deubiquitinase inhibitors, primary screen, biochemical, fluorescence polarization, uHTS. human 26S proteasome, Ub4-pepOG fluorescence polarization; 20S core pre-blocked with epoxomicin. AID 588493, 2011. 0.59% of 360,000 active. inhibition, % at 20 µM;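 active = inhibition at 20 µM, scaled to each plate's controls, above about 33%, limit read from the data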
Target sequence (O00487 whole entry, looked up): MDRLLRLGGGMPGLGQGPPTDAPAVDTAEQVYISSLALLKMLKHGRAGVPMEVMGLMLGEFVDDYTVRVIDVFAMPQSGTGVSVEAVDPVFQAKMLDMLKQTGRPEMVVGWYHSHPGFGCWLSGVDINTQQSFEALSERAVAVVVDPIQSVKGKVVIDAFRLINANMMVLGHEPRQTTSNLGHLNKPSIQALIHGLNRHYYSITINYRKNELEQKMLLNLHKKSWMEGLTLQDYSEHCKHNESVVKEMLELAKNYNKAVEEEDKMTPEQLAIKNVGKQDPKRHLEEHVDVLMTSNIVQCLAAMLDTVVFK
caTPT1 confirm = Candida albicans TPT1 inhibitors, confirmation, biochemical, fluorescence polarization, triplicate. shares compounds with TPT1 inh. recombinant caTPT1, RNase T1 coupled. inhibition, % at 5 µM. 74% of 2,400 active;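 active = inhibition above the primary screen limit, the mean inhibition of all tested compounds plus 3 SD, cut at about 25% in these data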
RNase T1 inh = RNase T1 inhibitors, counter-screen for TPT1 inhibitor project, biochemical, fluorescence polarization; 83% of 2,400 active; inhibition, % at 5 µM; shares compounds with TPT1 inh; RNase T1 cleavage, 1536-well;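 active = inhibition above the solvent-only control well mean plus 3 SD, limit set per screening run, cut at about 23% in these data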;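 also: plate controls were DMSO wells with enzyme for no effect and wells without RNase T1 for full effect; inhibitors block cleavage so intact labeled substrate keeps polarization high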
Starred values were filed as active, the others as inactive; . = no result shown; + = active, no number. Only some compounds are listed: those with a hit (about 4.5% of all), similar ones and a draw of the others.

SMILES | EBNA-1 inh | ZTA DNA inh | NR3A LBD binder | TPT1 inh | dFosB activator | Rpn11 block | caTPT1 confirm | RNase T1 inh
COc1cccc(N=C2NC(=O)/C(=C/c3cc([N+](=O)[O-])ccc3O)S2)c1 | -2.1 | 4.0 | -7.5 | 51.1* | -6.2 | . | 64.2* | 69.6*
N#C/C(=C\c1cn(Cc2ccc(F)cc2)c2ccccc12)C(=O)NCc1ccco1 | -0.9 | -6.9 | -0.9 | 8.0 | 4.3 | 12.2 | . | .
COc1cc(/C=C2\SC(=S)N(NC(=O)c3cccnc3)C2=O)ccc1O | 5.7 | -14.9 | 3.0 | 25.4* | 31.2* | . | 33.8* | 42.2*
COc1cc(C(=O)Nc2cccc3c2CCCC3)cc(OC)c1OC | 0.3 | 1.6 | 0.2 | -2.1 | -1.6 | -0.7 | . | .
O=C(O)c1ccc(N/N=C/c2cc3cc4c(cc3nc2Cl)OCCO4)cc1 | 1.6 | -4.0 | 0.3 | 26.8* | -23.1 | 21.1 | 37.7* | 47.9*
CCSC1=NSC2=NC(=O)/C(=C\c3coc4ccccc4c3=O)C(=N)N12 | 2.4 | -4.7 | 10.9* | 55.2* | -7.7 | 8.6 | 1.8 | 14.3
Cc1ccc(NC(=O)CN2C(=O)N/C(=C/c3ccc(C)s3)C2=O)cc1 | 1.8 | 2.1 | -3.4 | 70.7* | 7.9 | . | 65.9* | 75.8*
CC(C)c1ccc(NNC(=O)C2CCC2)cc1 | -14.1 | -4.5 | -0.3 | -3.8 | -0.6 | 7.0 | . | .
C/C(=N\Nc1ccc([N+](=O)[O-])cc1)c1ccc(O)cc1 | -2.8 | -17.2 | 22.8* | 94.3* | -5.3 | . | 90.8* | 100.2*
O=C(O)c1ccccc1-c1ccc(/C=c2\sc3nc4cc(Br)cnc4n3c2=O)o1 | 4.2 | 21.9 | 15.8* | 83.7* | -18.1 | . | 131.0* | 122.5*
CC(C(=O)c1ccc(Br)cc1)[n+]1cccc2ccccc21 (stereo unspecified) | -1.6 | 0.2 | -3.6 | 37.0* | -8.1 | . | 17.6 | 26.3*
Cc1c(Cc2ccccc2)sc(/N=C/c2c(O)ccc3ccccc23)c1C(N)=O | 1.0 | -0.5 | 11.5* | 94.0* | -9.1 | . | 47.6* | 57.1*
O=C(CCCOc1ccc(Cl)cc1Cl)N/N=C/c1ccc(Cl)cc1 | 5.5 | 8.8 | 8.1 | -3.3 | -0.6 | 1.7 | . | .
NS(=O)(=O)c1ccc(CCNC(=O)COC(=O)CCSc2ccc(Cl)cc2)cc1 | -21.4 | -12.0 | 0.3 | 0.2 | -7.9 | 7.0 | . | .
CC1(C)CC(=O)C(C=Nc2cc(C(=O)c3ccccc3)ccc2N)=C(O)C1 | -3.8 | 5.5 | -5.9 | 27.5* | -11.2 | . | 7.4 | 11.9
NC(=O)C(=O)N/N=C/c1c[nH]c2ccc(Br)cc12 | -1.8 | 8.5 | -5.9 | -3.2 | -4.0 | -0.4 | . | .
COc1ccc(/C=C2\SC(=S)N(NS(=O)(=O)c3ccc(C)cc3)C2=O)c(OC)c1 | 16.7 | 10.9 | . | 2.0 | -4.7 | 13.2 | . | .
O=C(NN1C(=O)/C(=C/c2ccc(O)c(O)c2)SC1=S)c1ccccc1 | 3.5 | -15.7 | 13.2* | 31.3* | 7.4 | . | 43.8* | 57.0*
CCOC(=O)Cn1c(=NC(=O)C2COc3ccccc3O2)sc2cc(S(N)(=O)=O)ccc21 (stereo unspecified) | 4.4 | 6.0 | -9.4 | -3.1 | 2.6 | -3.3 | . | .
Cn1nc(CSc2ccccc2)c(C=O)c1Cl | -2.8 | -1.6 | 0.0 | -2.8 | -2.8 | 0.5 | . | .
CC(=O)N[C@H]1[C@H](Oc2ccc3c(c2)CCC2C3CC[C@]3(C)C(=O)CCC23)O[C@H](CO)[C@@H](O)[C@@H]1O (stereo partly specified) | 14.0 | 8.3 | 0.9 | -3.8 | 1.8 | -3.6 | . | .
CCOC(=O)C1=C(C)N=c2s/c(=C\c3cccn3C)c(=O)n2C1c1cccc(OC)c1OC (stereo unspecified) | -4.6 | -3.9 | -0.6 | 82.3* | 10.0 | . | 138.9* | 137.1*
CCOC(=O)C1=C(C)N=c2s/c(=C/c3ccco3)c(=O)n2C1c1cccc(OC)c1 (stereo unspecified) | -4.0 | 1.5 | -0.6 | 31.2* | . | . | 25.3* | 34.9*
CCNC(=O)C1(C)CCN1CCS(=O)(=O)c1ccc(C)cc1 (stereo unspecified) | . | . | . | . | . | 3.8 | . | .
CC(=O)Nc1cccc(NC(=O)CSc2nnc(NC(=O)C3CC3)s2)c1 | 6.5 | 6.7 | 1.5 | -1.1 | -6.7 | -3.7 | . | .
SMILES | EBNA-1 inh | ZTA DNA inh | NR3A LBD binder | TPT1 inh | dFosB activator | Rpn11 block | caTPT1 confirm | RNase T1 inh
C=CCSc1nc2c(N)ncnc2n1C1OC(CO)C(O)C1O (stereo unspecified) | . | . | . | . | . | -2.9 | . | .
COc1ccc2c(c1)cc(C(=O)N/N=C/c1c(O)c(C(=O)O)cc3ccccc13)n2C | 12.4 | -1.6 | 11.2* | 51.3* | -24.2 | . | 59.7* | 64.9*
COC(=O)c1sc2cc([N+](=O)[O-])cc(SCC(C)C)c2c1N | -10.9 | -0.3 | -7.2 | 42.8* | -0.4 | . | 28.6* | 40.6*
O=C1/C(=C\c2ccc(O)cc2)SC(=S)N1/N=C/c1ccc(O)cc1 | -11.6 | 2.8 | 18.8* | 64.7* | 3.4 | . | 62.0* | 68.0*
CC1=C(C(=O)N2CCCCCC2)CC(CC(=O)NCCCN(C)C)C(=O)N1Cc1ccccc1 (stereo unspecified) | . | . | . | . | . | -1.5 | . | .
CC1=C(C#N)C(c2cn(-c3ccccc3)nc2-c2cccs2)C(C#N)=C(C)N1 | -10.1 | -11.1 | -3.5 | -2.3 | -1.4 | 5.8 | . | .
O=C(O)c1ccc(-c2noc(-c3ccccc3Cl)n2)cc1 | -5.5 | 18.1 | 0.6 | -0.5 | -6.1 | 0.9 | . | .
O=C(Nc1ccccc1)c1nc[nH]c1C(=O)NCc1ccccc1 | . | 13.3 | -18.1 | . | -4.0 | 4.9 | . | .
Cc1ccc(N/C=C/C(=O)c2ccco2)c(O)c1 | 6.4 | 6.0 | -2.3 | 29.3* | 0.9 | 39.1 | 46.3* | 55.2*
Cc1ccc2nc(/C(C#N)=C\c3ccc(N4CCOCC4)o3)[nH]c2c1 | 4.0 | 9.8 | -15.1 | 138.7* | -19.5 | . | 148.9* | 136.5*
COc1cc([N+](=O)[O-])ccc1N/C=C/C(=O)c1cccs1 | 1.7 | -3.1 | 4.3 | 166.6* | -8.4 | . | 143.4* | 136.2*
CCn1c2ccccc2c2cc(NC(=O)c3ccc(=O)oc3)ccc21 | -2.4 | 7.4 | 4.7 | 63.3* | . | -13.3 | 34.5* | 37.4*
